# Experimental data as given in paper PMC7862700, “An all-to-all approach to the identification of sequence-specific readers for epigenetic DNA modifications on cytosine”.
# Legend:
# Test in all cases: DAPPL (digital affinity profiling via proximity ligation, sequencing); 10 mM Tris-HCl pH 7.5, 50 mM NaCl, 1 mM DTT, 4% glycerol, room temperature, 30 min; GST-TFs on glutathione beads, 16-mer random dsDNA library, 0.1% formaldehyde crosslink after washing; high values mean tight binding
# [1] = target: T1, FEV (Homo sapiens, UniProt Q99581 1-238); conditions: protein: recombinant; tags: N-terminal GST; dsDNA, one strand shown
# T1 sequence: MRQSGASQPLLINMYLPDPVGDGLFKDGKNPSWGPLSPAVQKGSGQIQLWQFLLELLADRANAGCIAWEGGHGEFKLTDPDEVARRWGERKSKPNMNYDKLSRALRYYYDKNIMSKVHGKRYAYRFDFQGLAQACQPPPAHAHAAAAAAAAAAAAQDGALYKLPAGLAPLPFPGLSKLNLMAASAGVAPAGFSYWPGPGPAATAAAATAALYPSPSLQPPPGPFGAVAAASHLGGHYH
# Procedure, shortened: (§1)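 Pools of DNA-barcoded human transcription factors, expressed in yeast as GST fusions on glutathione beads and combined with a tag-only sample, were incubated with 200 nmole of a 16-mer random double-stranded DNA library. Incubation took 30 min at room temperature in Tris/NaCl/DTT/glycerol buffer and was followed by washing, 0.1% formaldehyde crosslinking, proximity ligation (BsaI/T4 ligase, 1 h, 37 °C), PCR amplification and sequencing on an Illumina NextSeq500. Binding signal is the ratio of a hexamer's read frequency for a factor to its frequency for the tag-only sample.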
# [2] = target: ETV5 (Homo sapiens, UniProt P41161 1-510); conditions: protein: recombinant; tags: N-terminal GST; dsDNA, one strand shown
# Procedure, shortened: as §1
# [3] = target: HSF1 (Homo sapiens, UniProt Q00613 1-529); conditions: protein: recombinant; tags: N-terminal GST; chain copies: 3; dsDNA, one strand shown
# Procedure, shortened: as §1
# [4] = target: T2, SPIC (Homo sapiens, UniProt Q8N5J4 1-248); conditions: protein: recombinant; tags: N-terminal GST; dsDNA, one strand shown
# T2 sequence: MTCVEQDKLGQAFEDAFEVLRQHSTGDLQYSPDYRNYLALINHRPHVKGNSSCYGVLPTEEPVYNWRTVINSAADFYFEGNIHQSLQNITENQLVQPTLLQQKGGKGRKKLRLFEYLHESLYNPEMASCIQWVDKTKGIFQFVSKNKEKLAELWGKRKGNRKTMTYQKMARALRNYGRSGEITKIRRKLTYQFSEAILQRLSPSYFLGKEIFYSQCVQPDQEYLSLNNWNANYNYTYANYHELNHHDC
# Procedure, shortened: as §1
# [5] = target: ELF4 (Homo sapiens, UniProt Q99607 1-663); conditions: protein: recombinant; tags: N-terminal GST; dsDNA, one strand shown
# Procedure, shortened: as §1
# [6] = target: T3, ELK4 (Homo sapiens, UniProt P28324-2 1-405); conditions: protein: recombinant; tags: N-terminal GST; dsDNA, one strand shown
# T3 sequence: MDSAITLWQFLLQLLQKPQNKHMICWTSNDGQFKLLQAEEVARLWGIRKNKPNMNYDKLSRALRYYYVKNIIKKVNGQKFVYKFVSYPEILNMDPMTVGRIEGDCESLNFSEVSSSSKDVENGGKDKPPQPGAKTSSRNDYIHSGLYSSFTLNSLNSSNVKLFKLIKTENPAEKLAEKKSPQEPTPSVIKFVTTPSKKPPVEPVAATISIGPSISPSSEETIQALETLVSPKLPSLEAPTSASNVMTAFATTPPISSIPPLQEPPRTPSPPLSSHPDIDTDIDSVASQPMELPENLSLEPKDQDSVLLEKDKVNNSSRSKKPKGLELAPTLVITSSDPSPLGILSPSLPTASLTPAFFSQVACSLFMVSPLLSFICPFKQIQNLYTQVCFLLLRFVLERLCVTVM
# Procedure, shortened: as §1
# [7] = target: T4, ETV2 (Homo sapiens, UniProt O00321 1-342); conditions: protein: recombinant; tags: N-terminal GST; dsDNA, one strand shown
# T4 sequence: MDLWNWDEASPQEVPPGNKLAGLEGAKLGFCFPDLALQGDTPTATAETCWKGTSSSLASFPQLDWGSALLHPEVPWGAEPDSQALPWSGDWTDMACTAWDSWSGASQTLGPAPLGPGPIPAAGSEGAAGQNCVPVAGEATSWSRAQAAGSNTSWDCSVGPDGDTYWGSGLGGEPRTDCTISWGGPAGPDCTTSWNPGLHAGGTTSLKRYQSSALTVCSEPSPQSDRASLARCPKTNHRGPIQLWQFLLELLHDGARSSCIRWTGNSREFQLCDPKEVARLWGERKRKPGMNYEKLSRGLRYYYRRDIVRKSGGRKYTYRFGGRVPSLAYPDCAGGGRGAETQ
# Procedure, shortened: as §1
# [8] = target: T5, ELF3 (Homo sapiens, UniProt P78545 1-371); conditions: protein: recombinant; tags: N-terminal GST; dsDNA, one strand shown
# T5 sequence: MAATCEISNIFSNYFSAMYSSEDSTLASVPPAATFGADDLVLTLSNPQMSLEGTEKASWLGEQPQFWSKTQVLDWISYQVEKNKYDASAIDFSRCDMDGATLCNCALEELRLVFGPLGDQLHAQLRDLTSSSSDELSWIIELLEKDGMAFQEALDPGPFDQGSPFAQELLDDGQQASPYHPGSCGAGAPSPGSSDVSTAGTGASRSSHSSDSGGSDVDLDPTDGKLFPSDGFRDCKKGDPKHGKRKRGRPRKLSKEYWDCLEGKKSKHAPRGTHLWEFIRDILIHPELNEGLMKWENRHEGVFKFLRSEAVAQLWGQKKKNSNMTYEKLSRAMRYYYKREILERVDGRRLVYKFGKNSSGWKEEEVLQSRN
# Procedure, shortened: as §1
# [9] = target: CRX (Homo sapiens, UniProt O43186 1-299); conditions: protein: recombinant; tags: N-terminal GST; dsDNA, one strand shown
# Procedure, shortened: as §1
# [10] = target: ETV1 (Homo sapiens, UniProt P50549 1-477); conditions: protein: recombinant; tags: N-terminal GST; dsDNA, one strand shown
# Procedure, shortened: as §1
# [11] = target: T6, ERF (Homo sapiens, UniProt P50548 1-548); conditions: protein: recombinant; tags: N-terminal GST; dsDNA, one strand shown
# T6 sequence: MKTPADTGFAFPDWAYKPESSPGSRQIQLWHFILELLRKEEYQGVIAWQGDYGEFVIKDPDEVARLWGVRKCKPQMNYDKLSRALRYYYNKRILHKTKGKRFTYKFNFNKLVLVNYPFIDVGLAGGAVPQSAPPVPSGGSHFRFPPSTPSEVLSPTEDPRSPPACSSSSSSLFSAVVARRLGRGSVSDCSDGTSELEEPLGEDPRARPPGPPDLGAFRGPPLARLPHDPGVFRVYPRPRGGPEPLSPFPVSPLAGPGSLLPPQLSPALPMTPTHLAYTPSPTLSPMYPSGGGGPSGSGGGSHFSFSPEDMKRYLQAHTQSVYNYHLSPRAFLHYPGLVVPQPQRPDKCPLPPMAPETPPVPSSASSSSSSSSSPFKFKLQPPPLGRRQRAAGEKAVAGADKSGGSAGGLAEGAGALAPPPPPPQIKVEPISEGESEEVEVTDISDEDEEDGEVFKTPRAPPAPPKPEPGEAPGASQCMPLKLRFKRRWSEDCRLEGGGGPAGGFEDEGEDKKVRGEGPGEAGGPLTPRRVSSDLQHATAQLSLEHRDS
# Procedure, shortened: as §1
# [12] = target: T7, ETV3L (Homo sapiens, UniProt Q6ZN32 1-361); conditions: protein: recombinant; tags: N-terminal GST; dsDNA, one strand shown
# T7 sequence: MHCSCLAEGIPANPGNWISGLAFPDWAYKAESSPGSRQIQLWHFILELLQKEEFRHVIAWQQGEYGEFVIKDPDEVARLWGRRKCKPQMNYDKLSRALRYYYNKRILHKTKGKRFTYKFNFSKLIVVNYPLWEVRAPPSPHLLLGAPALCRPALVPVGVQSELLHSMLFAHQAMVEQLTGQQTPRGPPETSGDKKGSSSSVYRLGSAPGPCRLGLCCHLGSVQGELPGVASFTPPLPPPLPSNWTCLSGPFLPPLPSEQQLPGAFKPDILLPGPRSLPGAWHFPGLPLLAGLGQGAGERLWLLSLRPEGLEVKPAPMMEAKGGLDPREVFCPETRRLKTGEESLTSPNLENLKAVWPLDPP
# Procedure, shortened: as §1
# [13] = target: T8, ETS2 (Homo sapiens, UniProt P15036 1-469); conditions: protein: recombinant; tags: N-terminal GST; dsDNA, one strand shown
# T8 sequence: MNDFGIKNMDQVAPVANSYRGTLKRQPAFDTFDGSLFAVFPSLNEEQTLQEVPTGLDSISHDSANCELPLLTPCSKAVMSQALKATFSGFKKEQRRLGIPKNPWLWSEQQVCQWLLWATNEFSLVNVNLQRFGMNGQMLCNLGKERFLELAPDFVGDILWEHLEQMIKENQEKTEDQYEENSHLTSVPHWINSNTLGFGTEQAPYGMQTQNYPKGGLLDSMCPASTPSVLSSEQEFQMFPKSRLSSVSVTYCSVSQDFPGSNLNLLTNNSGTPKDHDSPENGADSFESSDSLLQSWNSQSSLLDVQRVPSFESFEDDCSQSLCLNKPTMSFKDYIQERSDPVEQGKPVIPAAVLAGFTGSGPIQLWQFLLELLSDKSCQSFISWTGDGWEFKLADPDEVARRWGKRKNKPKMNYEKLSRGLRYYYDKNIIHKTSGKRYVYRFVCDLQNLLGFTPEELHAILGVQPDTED
# Procedure, shortened: as §1
# [14] = target: T9, SPDEF (Homo sapiens, UniProt O95238 1-335); conditions: protein: recombinant; tags: N-terminal GST; dsDNA, one strand shown
# T9 sequence: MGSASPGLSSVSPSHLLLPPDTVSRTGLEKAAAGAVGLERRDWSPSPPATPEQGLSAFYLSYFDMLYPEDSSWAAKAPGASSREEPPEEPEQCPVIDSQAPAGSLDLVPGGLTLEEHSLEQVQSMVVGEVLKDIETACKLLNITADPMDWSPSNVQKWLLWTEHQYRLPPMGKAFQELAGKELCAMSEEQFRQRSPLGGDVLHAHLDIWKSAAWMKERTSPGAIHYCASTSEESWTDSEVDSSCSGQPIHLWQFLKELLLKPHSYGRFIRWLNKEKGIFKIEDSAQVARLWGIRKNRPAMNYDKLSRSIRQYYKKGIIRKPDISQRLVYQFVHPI
# Procedure, shortened: as §1
# [15] = target: T10, ETV7 (Homo sapiens, UniProt Q9Y603 1-341); conditions: protein: recombinant; tags: N-terminal GST; dsDNA, one strand shown
# T10 sequence: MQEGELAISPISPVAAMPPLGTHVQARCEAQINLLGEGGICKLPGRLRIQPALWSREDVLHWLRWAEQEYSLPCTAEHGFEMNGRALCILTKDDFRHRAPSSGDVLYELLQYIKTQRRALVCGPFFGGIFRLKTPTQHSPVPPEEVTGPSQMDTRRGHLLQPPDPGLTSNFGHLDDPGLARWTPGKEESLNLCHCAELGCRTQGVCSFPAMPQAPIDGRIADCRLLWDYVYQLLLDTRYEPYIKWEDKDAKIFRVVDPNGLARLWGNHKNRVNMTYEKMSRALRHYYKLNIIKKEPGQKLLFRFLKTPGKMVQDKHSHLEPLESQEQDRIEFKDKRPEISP
# Procedure, shortened: as §1
# [16] = target: T11, ELF5 (Homo sapiens, UniProt Q9UKW6-2 1-255); conditions: protein: recombinant; tags: N-terminal GST; dsDNA, one strand shown
# T11 sequence: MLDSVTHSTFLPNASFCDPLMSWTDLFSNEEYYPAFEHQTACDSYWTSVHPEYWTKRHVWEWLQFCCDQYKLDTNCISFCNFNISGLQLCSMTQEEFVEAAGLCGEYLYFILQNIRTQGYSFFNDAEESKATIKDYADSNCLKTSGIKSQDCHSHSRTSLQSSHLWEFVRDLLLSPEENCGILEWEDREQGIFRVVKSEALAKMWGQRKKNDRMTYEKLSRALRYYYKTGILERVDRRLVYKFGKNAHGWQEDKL
# Procedure, shortened: as §1
# [17] = target: ETV6 (Homo sapiens, UniProt P41212 1-452); conditions: protein: recombinant; tags: N-terminal GST; dsDNA, one strand shown
# Procedure, shortened: as §1
# Sequence of ELF4 (Q99607 whole entry): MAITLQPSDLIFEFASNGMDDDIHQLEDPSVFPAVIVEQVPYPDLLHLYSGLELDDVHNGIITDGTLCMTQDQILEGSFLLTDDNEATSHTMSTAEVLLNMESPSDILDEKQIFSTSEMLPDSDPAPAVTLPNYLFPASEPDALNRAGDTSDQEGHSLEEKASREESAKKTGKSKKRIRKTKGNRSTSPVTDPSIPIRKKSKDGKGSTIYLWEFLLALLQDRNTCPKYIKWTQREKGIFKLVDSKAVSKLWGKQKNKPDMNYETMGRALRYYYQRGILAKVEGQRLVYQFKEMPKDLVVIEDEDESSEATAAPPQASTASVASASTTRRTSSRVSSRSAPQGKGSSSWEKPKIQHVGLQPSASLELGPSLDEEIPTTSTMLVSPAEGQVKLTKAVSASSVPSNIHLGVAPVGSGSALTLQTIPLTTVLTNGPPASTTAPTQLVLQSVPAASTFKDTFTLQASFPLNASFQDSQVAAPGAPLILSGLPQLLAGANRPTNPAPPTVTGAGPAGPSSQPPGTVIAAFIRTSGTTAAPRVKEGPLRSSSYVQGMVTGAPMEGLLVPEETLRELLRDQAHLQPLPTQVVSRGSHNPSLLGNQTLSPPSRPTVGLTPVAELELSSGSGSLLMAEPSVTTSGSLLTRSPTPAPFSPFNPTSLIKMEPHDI
# Sequence of ETV1 (P50549 whole entry): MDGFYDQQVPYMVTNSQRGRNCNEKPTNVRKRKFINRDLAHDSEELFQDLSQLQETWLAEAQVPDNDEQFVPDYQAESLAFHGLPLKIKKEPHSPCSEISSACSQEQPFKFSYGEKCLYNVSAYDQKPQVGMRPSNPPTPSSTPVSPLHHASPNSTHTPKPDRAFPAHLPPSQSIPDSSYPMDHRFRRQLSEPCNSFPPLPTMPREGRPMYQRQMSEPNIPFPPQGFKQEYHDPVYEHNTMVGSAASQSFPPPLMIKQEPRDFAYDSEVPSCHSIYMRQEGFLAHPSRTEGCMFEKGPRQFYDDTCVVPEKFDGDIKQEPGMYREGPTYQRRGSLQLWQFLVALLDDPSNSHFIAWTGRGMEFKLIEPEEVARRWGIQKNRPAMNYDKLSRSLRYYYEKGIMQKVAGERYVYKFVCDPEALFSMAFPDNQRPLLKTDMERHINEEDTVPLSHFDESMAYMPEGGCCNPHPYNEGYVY
# Sequence of HSF1 (Q00613 whole entry): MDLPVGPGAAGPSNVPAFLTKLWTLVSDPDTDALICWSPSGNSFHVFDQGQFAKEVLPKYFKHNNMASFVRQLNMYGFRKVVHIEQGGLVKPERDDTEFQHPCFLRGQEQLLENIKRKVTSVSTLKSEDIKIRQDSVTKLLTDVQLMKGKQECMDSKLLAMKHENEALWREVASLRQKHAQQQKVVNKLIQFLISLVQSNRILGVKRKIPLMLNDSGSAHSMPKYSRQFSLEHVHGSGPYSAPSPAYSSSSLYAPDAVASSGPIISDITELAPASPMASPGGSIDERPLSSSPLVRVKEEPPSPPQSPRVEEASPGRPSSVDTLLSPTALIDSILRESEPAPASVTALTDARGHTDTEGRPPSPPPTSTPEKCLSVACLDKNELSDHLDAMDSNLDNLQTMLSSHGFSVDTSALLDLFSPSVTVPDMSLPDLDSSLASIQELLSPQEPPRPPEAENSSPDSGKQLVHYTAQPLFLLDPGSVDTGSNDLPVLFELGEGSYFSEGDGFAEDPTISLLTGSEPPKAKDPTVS
# Sequence of ETV5 (P41161 whole entry): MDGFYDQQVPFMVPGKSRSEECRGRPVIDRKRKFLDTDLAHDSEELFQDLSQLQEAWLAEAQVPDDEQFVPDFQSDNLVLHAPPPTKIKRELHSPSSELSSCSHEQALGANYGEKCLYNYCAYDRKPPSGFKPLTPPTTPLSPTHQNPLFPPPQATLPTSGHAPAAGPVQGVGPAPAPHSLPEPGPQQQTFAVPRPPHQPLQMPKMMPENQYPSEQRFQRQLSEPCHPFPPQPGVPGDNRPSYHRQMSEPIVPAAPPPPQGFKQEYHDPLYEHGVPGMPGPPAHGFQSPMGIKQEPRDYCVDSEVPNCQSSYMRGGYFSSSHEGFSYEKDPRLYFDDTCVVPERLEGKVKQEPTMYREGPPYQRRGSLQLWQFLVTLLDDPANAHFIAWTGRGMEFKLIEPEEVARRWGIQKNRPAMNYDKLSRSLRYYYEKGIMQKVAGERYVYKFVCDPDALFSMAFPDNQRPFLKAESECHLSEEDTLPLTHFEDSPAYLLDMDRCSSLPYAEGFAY
# Sequence of CRX (O43186 whole entry): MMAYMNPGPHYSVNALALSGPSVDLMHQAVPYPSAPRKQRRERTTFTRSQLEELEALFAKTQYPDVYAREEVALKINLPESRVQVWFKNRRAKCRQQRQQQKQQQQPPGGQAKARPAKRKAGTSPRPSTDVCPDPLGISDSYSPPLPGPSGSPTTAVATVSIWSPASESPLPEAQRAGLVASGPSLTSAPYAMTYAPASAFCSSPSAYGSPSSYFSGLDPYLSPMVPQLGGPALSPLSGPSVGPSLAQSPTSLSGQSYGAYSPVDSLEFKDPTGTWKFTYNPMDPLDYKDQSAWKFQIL
# Sequence of ETV6 (P41212 whole entry): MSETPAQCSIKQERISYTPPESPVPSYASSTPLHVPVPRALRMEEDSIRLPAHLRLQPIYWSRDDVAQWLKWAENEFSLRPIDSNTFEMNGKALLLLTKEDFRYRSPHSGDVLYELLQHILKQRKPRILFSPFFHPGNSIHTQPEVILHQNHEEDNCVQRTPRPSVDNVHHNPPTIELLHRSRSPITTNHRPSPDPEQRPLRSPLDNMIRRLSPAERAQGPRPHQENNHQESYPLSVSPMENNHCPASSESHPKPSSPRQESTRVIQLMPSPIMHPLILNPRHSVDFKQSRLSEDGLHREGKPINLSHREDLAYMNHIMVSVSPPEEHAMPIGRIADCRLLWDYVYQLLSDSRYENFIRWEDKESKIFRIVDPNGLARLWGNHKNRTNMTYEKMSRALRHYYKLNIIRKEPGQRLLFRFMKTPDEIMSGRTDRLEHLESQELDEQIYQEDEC
sequence,measurement,setting,value
ATCCCA,binding signal,[1],"1.14 fold enrichment (6-mer frequency, TF over GST control)"
same,binding signal,[2],"1.11 fold enrichment (6-mer frequency, TF over GST control)"
same,binding signal,[3],"1.34 fold enrichment (6-mer frequency, TF over GST control)"
same,binding signal,[4],"1.07 fold enrichment (6-mer frequency, TF over GST control)"
same,binding signal,[5],"1.1 fold enrichment (6-mer frequency, TF over GST control)"
same,binding signal,[6],"1.13 fold enrichment (6-mer frequency, TF over GST control)"
same,binding signal,[7],"1.14 fold enrichment (6-mer frequency, TF over GST control)"
same,binding signal,[8],"1.23 fold enrichment (6-mer frequency, TF over GST control)"
same,binding signal,[9],"1.69 fold enrichment (6-mer frequency, TF over GST control)"
same,binding signal,[10],"1.09 fold enrichment (6-mer frequency, TF over GST control)"
same,binding signal,[11],"1.21 fold enrichment (6-mer frequency, TF over GST control)"
same,binding signal,[12],"1.1 fold enrichment (6-mer frequency, TF over GST control)"
same,binding signal,[13],"1.03 fold enrichment (6-mer frequency, TF over GST control)"
same,binding signal,[14],"1.1 fold enrichment (6-mer frequency, TF over GST control)"
same,binding signal,[15],"1.2 fold enrichment (6-mer frequency, TF over GST control)"
same,binding signal,[16],"1.17 fold enrichment (6-mer frequency, TF over GST control)"
same,binding signal,[17],"1.12 fold enrichment (6-mer frequency, TF over GST control)"
